Screening results: PubChem BioAssay, National Center for Advancing Translational Sciences (NCATS)
Rows were chosen to be rich in hits. Some 15% of all compounds tested hit in one or more screens of this group.
HCV inh – inhibitors of hepatitis C virus infection. Huh7.5.1 HCVcc-Cre infection, luciferase reporter, 44 h. Potency, µM (top dose mostly 41.8 µM), for inactives: top-dose activity change, negative = inhibition, usual class: inhibitors. hit rate 3.4% among 340,000. AID 651820; further: potency means the concentration at half of the fitted maximal effect; on the % scale 0 is the no-effect control and ±100 the full control effect
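Reporter virus HCVcc-Cre (~0.5 moi) infects cells exposed to compound; seeding density 1,000 cells/well with 4 h settling beforehand. Luminescence, 15 sec read, taken 44 h post-infection following a 15 min RT substrate incubation.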
Pf growth 48h – P. falciparum growth inhibition at 48 hours (one generation); hit rate 5.9% among 310,000; P. falciparum luciferase growth in erythrocytes, 48 h; Potency, µM (highest dose often 28.7 µM), for the others: at the top dose activity change, negative = inhibition, most hits filed as inhibitors; further: potency means the concentration at half of the fitted maximal effect; on the % scale 0 is the no-effect control and ±100 the full control effect
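Compounds are pin-transferred into medium, infected erythrocytes (2% hematocrit, 0.1% parasitemia final) are added, and plates sit one parasite generation at 37 C in 5% CO2. Detection reagent is then added and luminescence measured.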
SARS PLP yeast – blocks SARS-CoV papain-like protease in a yeast assay | hit rate 0.19% among 330,000 | Potency, µM (highest dose often 32.9 µM), without a hit: at the top dose activity, positive = growth rescue, usual class: activators | S. cerevisiae expressing SARS-CoV PLpro, growth rescue; calls by dose curve; further: potency means the concentration at half of the fitted maximal effect; 0% is about no effect; nearly all actives have a fitted effect of over 55% in size
HCMV inh – human cytomegalovirus inhibition. HFF cells, HCMV-luciferase reporter, 72 h; stronger effect = lower value. activity change, negative = inhibition, % at 57.5 µM. hit rate 4.5% among 410,000; in the data active means activity change below about -60%; inconclusive means no clear call, values can overlap the other calls; inactive means above about -39%; further: on the % scale 0 is the no-effect control and ±100 the full control effect
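Steps: HFFs plated, 16 h 37C; compounds added; HCMV-luciferase added to MOI 1 PFU/cell; 72 h 37C; OneGlo reagent, 5 min room temperature; luminescence read, normalized to controls.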
Sm TGR inh – S. mansoni TGR enzyme inhibition; hit rate 3% among 360,000; AID 485364; Potency, µM (highest dose often 114 µM), for inactives: at the highest dose activity change, negative = inhibition, actives largely listed as inhibitors; purified TGR, DTNB reduction, TNB absorbance 405 nm; Q962Y6; further: potency means the concentration at half of the fitted maximal effect; on the % scale 0 is the no-effect control and ±100 the full control effect; nearly all actives have a fitted effect of over 60% in size
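TGR 20 nM + NADPH 100 uM (dispensed conc.), cpd preinc 15 min RT; start with NADPH (500 uM addition) then DTNB (15 mM addition). Kinetic TNB absorbance, 405 nm filter. Four-parameter Hill fit across titration.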
Pf growth 96h – P. falciparum growth inhibition at 96 hour, primary screen for plastid delayed-death inhibitors; hit rate 6.9% among 320,000; Potency, µM (top dose mostly 28.7 µM), inactives show top-dose activity change, negative = inhibition, most hits filed as inhibitors; P. falciparum luciferase reporter growth, 96 h; further: potency means the concentration at half of the fitted maximal effect; on the % scale 0 is the no-effect control and ±100 the full control effect
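Plates of compound plus infected erythrocytes (2% hematocrit, 0.05% parasitemia final) incubate 96 hours, 37 C, 5% CO2. Detection reagent added; reduced luminescence from the parasites' luciferase reporter flags inhibition.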
* marks the source's active call; other numbers are inactive results; ? = inconclusive; . = no result shown; [ ] = dose if it differs, or a comment. Unless noted, the call rests on the fitted dose curve; in most records, active means well fitted curve in the direction sought with a large enough effect; inconclusive means small, poorly fitted or top-dose-only effect, or another doubt; inactive means no such curve, though single readings can be large; an effect the other way counts as inactive or inconclusive.

SMILES | HCV inh | Pf growth 48h | SARS PLP yeast | HCMV inh | Sm TGR inh | Pf growth 96h
CCOc1ccc(-c2nc(C#N)c(N3CCCCCC3)o2)cc1 | ? | ? | -27% | -70* | -1% | 34%
CCOC(=O)c1c(NC(=O)COC(=O)c2nc(Cl)ccc2Cl)sc(C(=O)N(C)C)c1C | 5% | 4% | ? | -3 | -2% | 12%
COCCN(CCOC)c1nc(-c2ccc(C)cc2)nc2ccccc12 | -28% | 0% | -5% | -27 | -20% | ?
Cn1c2nc3ccccc3c-2nc2ccccc21 | . | . | . | 72 | . | .
O=C(Nc1cccc(F)c1)Nc1cccc(Cl)c1 | ? | ? | -21% | -26 | -3% | ?
CCOC(=O)CN1C(C(=O)c2ccccc2)=C(OC(=O)c2ccccc2)c2ccccc2S1(=O)=O | . | . | . | 7 | -3% | .
CC1(OC(=O)CCc2ccccc2)C(=O)C=C2C=C(c3ccc(C#N)cc3)N(CCc3c[nH]c4ccccc34)C=C2C1=O (stereo unspecified) | ? | 12µM* | -1% | -5 | -1% | ?
COc1cccc(N2CCN(C(=O)C3CCN(S(=O)(=O)c4ccc5c(c4)CC(C)N5C(C)=O)CC3)CC2)c1 (stereo unspecified) | 11µM* | ? | -6% | -20 | -2% | ?
CCOc1ccc(NC(=O)c2ccc(F)c(S(=O)(=O)NCc3ccc4c(c3)OCO4)c2)cc1 | . | . | . | -81* | 4% | .
COc1ccccc1C(CCN(Cc1cccs1)C(C)=O)c1ccco1 (stereo unspecified) | -14% | 7.4µM* | -6% | 9 | 13µM* | 13µM*
CCN(Cc1ccccc1)C(=O)CCS(=O)(=O)c1cc(Br)cc2c1N(C(=O)C1CC1)CC2 | . | . | . | -25 | -13% | .
CC(C)CC(=O)Nc1ccc2nc(SCC(=O)N3CCc4ccccc43)sc2c1 | . | . | . | 1 | 0% | .
COc1ccc(Cc2nnc(SCc3c(C)noc3C)n2C2CCCCC2)cc1OC | -10% | 9.3µM* | 6% | 25 | -25% | ?
Cc1ccccc1CC1(CO)CCCN(Cc2ccc(C#CC(C)(C)O)cc2)C1 (stereo unspecified) | -30% | ? | -1% | -27 | 7%[57.1 µM] | 4%
Cc1ccc(N2C(N)=NC(N)=NC23CCCC3)c(C)c1 | 2% | ? | -1% | -67* | 4% | ?
CC(C)(C)c1ccc(-n2ncc3c2CCCC3NC(=O)c2ccncc2)cc1 (stereo unspecified) | ? | . | . | -6 | . | .
CC(OC(=O)/C=C/c1ccco1)C(=O)Nc1cccc([N+](=O)[O-])c1 (stereo unspecified) | ? | 32% | 15% | 5 | ? | 43%
CCN(CC)c1ccc(S(=O)(=O)N2CCOCC2)cc1NC(=O)CSc1nncs1 | -1% | ? | 8% | . | 1% | ?
NC(=O)CC(NC(=O)Cc1ccc(Br)cc1)c1ccc(NCCN2CCCCC2)c([N+](=O)[O-])c1 (stereo unspecified) | -9% | 29% | -6% | 2 | -25% | 0.01µM*
O=C(/C=C/c1cccnc1)c1cccc(O)c1 | ? | -27% | -1% | 25 | 28µM* | -16%
O=C(Cn1cnc2ccccc2c1=O)Nc1ccc(N2CCOCC2)cc1 | 9% | 33% | 1% | -22 | 54% | 2%
CCOC(=O)c1nc(Nc2ccccc2OC)c2ccccc2n1 | . | . | . | -14 | -5% | .
O=C(NC1CC1)C1CCN(S(=O)(=O)c2ccc(Cl)c([N+](=O)[O-])c2)CC1 | 13µM* | ? | -1% | -103* | ? | ?
COc1ccc(C(=O)Nc2cc(C(=O)NCCc3ccccc3)ccc2Cl)cc1 | 8.9µM* | -2% | -7% | 26 | -9% | .
CCOC(=O)C1CCCN(S(=O)(=O)c2cnc(Cl)c(Br)c2)C1 (stereo unspecified) | ? | 2% | 3% | ? | 32µM* | 39%
SMILES | HCV inh | Pf growth 48h | SARS PLP yeast | HCMV inh | Sm TGR inh | Pf growth 96h
CCCCNC(=O)c1nc(-c2cccnc2OC)oc1-c1ccc(Cl)cc1 | . | . | . | 52 | . | .
COc1ccc(S(=O)(=O)N2CCC(C(=O)N[C@H](C(=O)N3CCCC3)C(C)C)CC2)cc1 | 11% | -10% | -3% | 2 | -3% | ?
COc1ccc(OC)c(CNC(=O)c2cc3cc4ccc(OC)cc4nc3o2)c1 | . | . | . | 10 | 5% | .
COc1ccc(CN(Cc2ccco2)C(=O)COc2ccccc2OC)cc1 | . | . | . | -36 | 4% | .
O=C(NCc1nc2ccccc2[nH]1)C1=C[C@@H](c2ccc(C(F)(F)F)cc2)C[C@@H](OCc2ccc(CO)cc2)O1 | ? | . | . | 12 | . | .
CCc1nc(C)cn1S(=O)(=O)c1cc(C)c(OC)c(C)c1C | 2.8µM* | . | 1% | -76* | 0% | 4%
COCCNC(=O)c1cc2oc3ccccc3c2n1C | 13µM* | 144% | -13% | 42 | 3% | .
NC(=O)N/N=C/c1cn(-c2ccccc2)nc1-c1cccs1 | ? | ? | -2% | 9 | -4% | ?
CCCNCCC(c1ccco1)c1ccccc1OC (stereo unspecified) | -16% | -35% | 3% | -21 | -8% | 23%
CCOC(=O)C(=O)N(Nc1ccccc1C)c1ccccc1C | 6% | ? | 1% | ? | -21% | -13%
COc1ccc(C)cc1NC(=O)NCCC1=CCCCC1 | 0% | 15µM* | -9% | -34 | 4% | 55%
CCOc1ccccc1C(=O)Nc1cccc2ccccc12 | ? | -8% | -6% | 37 | -9% | 80%
COc1ccc(-c2ccc(CCC(=O)O)o2)cc1 | -7% | 27% | -3% | 50 | 2.8µM* | ?
Cc1ccc(NC(N)=S)cc1C | -1% | -3% | 23% | ? | -2% | 33%
COCCNC(=O)C1(C)CCCN(C(=O)c2ccc(F)c(Cl)c2)C1 (stereo unspecified) | . | . | . | -10 | . | .
COc1ccc(Cl)cc1NC(=O)CCS(=O)(=O)c1nc(-c2cccs2)cc(C(F)(F)F)n1 | . | . | . | -94* | -27% | .
CCOc1cc(NC(=O)c2ccccn2)c(OCC)cc1NC(=O)CC(C)C | ? | 13µM* | -2% | ? | 1% | 3.7µM*
CN(C)CCNc1nc2sc3c(c2c(=O)n1Cc1ccccc1)CCCCC3 | 11µM* | ? | -1% | -20 | -5% | ?
Cc1ccc(C)c(CSc2ncccc2C(=O)O)c1 | 19% | 10% | ? | 0 | -10% | 7.4µM*
COc1ccc(CCNc2ccc(C(CC(N)=O)NC(=O)c3ccc(Br)cc3)cc2[N+](=O)[O-])cc1 (stereo unspecified) | 7% | ? | 0% | -72* | 0% | ?
